Assay results from PubChem BioAssay (EPA / NIEHS).
Inconclusive results are not listed. Activity calls are given as the source filed them. How the source made its calls, unless noted: active means hit-call score of the fitted dose curve at least 0.9, where 1 is the maximum; inconclusive means response in the unintended direction; inactive means score below 0.9.

What was measured:
[1] = target: Cellular tumor antigen p53 (Homo sapiens) (UniProt P04637); test: TOX21_p53_BLA_p2_ratio: Tox21 HCT-116 p53 Agonism Beta-lactamase Assay, Ratio, Phase 2 (AID 2283592)
Cellular tumor antigen p53 (Homo sapiens), sequence (P04637 whole entry, looked up): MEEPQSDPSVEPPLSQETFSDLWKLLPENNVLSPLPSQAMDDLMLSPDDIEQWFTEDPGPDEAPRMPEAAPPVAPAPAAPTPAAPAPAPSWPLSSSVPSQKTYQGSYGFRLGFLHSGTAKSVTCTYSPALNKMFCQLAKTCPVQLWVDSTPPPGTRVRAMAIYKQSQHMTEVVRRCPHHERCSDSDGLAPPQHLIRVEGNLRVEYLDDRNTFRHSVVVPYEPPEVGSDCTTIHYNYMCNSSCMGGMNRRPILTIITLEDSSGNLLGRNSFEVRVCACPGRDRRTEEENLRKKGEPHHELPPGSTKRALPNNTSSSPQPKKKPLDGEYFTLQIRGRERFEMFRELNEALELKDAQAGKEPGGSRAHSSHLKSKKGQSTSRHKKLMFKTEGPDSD
Summary of the method: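 HCT116 p53-bla; 4000 cells/well; 5 h pre-incubation; cpd in DMSO, 217-fold dilution; 16 h 37C/5% CO2; CCF4-AM 2 h RT; Ex 405, Em 460/530 ratio; DMSO = baseline; positive fitting direction.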

[2] = TOX21_p53_BLA_p3_viability: Viability Assessment in the Tox21 HCT-116 p53 Agonism Beta-lactamase Assay, Phase 3 (AID 2283593);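 further: cells exposed to compound for 16 h before reading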
Summary of the method: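 HCT-116 cells (4000/well) rested 5 h at 37C, then got DMSO compounds by pin tool (217-fold dilution) for 16 h at 37C, 5% CO2. After the bla read, CellTiter-Glo was added and luminescence read at 30 min, room temperature.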

[3] = target: Cellular tumor antigen p53 (Homo sapiens) (UniProt P04637); test: TOX21_p53_BLA_p3_ratio: Tox21 HCT-116 p53 Agonism Beta-lactamase Assay, Ratio, Phase 3 (AID 2283596)
Summary of the method: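 HCT116 p53-bla cells (4000/well) given compound in DMSO (217-fold dilution) after 5 h, incubated 16 h at 37C. CCF4-AM substrate 2 h at room temperature; 460/530 nm emission ratio, gain fitted against DMSO.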

[4] = TOX21_p53_BLA_p4_viability: Viability Assessment in the Tox21 HCT-116 p53 Agonism Beta-lactamase Assay, Phase 4 (AID 2283597);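 further: hits lower the luminescence signal meaning cytotoxicity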
Summary of the method: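 Cells plated, 5 h pre-incubation; DMSO compounds pinned (217-fold dilution); 16 h, 37C/5% CO2; CCF4-AM 2 h RT; CellTiter-Glo 30 min RT; luminescence read.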

[5] = target: Cellular tumor antigen p53 (Homo sapiens) (UniProt P04637); test: TOX21_p53_BLA_p5_ratio: Tox21 HCT-116 p53 Agonism Beta-lactamase Assay, Ratio, Phase 5 (AID 2283599)
Summary of the method: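 HCT-116 cells carrying a p53-inducible beta-lactamase reporter were seeded at 4000 cells/well and dosed after 5 h with compound in DMSO (217-fold dilution). After 16 h at 37C, CCF4-AM substrate was added for 2 h, and the 460/530 nm emission ratio was scored as gain-of-signal versus DMSO.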

[6] = target: Cellular tumor antigen p53 (Homo sapiens) (UniProt P04637); test: TOX21_p53_BLA_p4_ratio: Tox21 HCT-116 p53 Agonism Beta-lactamase Assay, Ratio, Phase 4 (AID 2283601)
Summary of the method: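 HCT116 cells carrying an inducible beta-lactamase reporter were plated at 4000 cells/well, rested 5 h, then exposed to compounds in DMSO (217-fold dilution) for 16 h at 37C. CCF4-AM substrate was loaded 2 h at room temperature; 460/530 nm emission ratio scored gain-of-signal versus DMSO.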

[7] = system: Thyroperoxidase (TPO), gene 54314; test: CCTE_Simmons_AUR_rTPO: CCTE's Amplex UltraRed Assay for Thyroperoxidase (TPO) Inhibition, Simmons Lab (AID 2283662)
Summary of the method: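 Rat thyroid microsomes (5 ug protein) with 25 uM Amplex UltraRed and 300 uM H2O2 in 200 mM phosphate buffer, 30 min at 37C in dark; fluorescence 544/590 nm. Eight concentrations, 5 nM–87.5 uM final, 0.5% DMSO, triplicate biological replicates.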

[8] = CCTE_Simmons_CellTiterGLO_HEK293T: Viability Assessment in CCTE's Assays for Thyroperoxidase (TPO) Inhibition, Simmons Lab (AID 2283665);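 further: cells exposed to compound for 24 h before readout; actives reduce ATP signal below DMSO vehicle meaning cytotoxicity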
Summary of the method: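 HEK293T cells in DMEM with 1% FBS, dosed 24 h at 37C with 8 concentrations, 5 nM–87.5 uM final, 0.5% DMSO. ATP measured by CellTiter Glo luminescence; loss of signal vs DMSO, three biological replicates.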

[9] = target: Luciferin 4-monooxygenase (Photinus pyralis) (UniProt P08659); test: CCTE_Simmons_QuantiLum_inhib_2: CCTE's Firefly Luciferase Inhibition Assay, Simmons Lab (AID 2283767);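 further: potency for inhibitors that lower luciferase luminescence relative to DMSO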
Luciferin 4-monooxygenase (Photinus pyralis), sequence (P08659 whole entry, looked up): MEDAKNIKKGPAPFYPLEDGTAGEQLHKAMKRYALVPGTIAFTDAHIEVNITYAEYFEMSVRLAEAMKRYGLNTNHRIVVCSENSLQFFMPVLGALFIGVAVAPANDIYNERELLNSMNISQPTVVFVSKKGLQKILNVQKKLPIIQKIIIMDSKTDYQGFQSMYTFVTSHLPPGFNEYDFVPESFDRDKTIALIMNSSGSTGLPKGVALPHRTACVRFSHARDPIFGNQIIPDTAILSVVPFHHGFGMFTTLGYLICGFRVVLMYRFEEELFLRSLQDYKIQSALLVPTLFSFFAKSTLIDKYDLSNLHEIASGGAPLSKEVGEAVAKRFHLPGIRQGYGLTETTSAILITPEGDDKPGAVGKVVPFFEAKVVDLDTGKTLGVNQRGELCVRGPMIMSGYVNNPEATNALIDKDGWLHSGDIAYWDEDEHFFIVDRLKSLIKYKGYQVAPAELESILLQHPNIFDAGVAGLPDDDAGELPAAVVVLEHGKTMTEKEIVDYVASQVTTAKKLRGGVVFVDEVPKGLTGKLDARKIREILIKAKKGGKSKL
Summary of the method: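 Cell-free recombinant firefly luciferase (5 ng/well) in 200mM potassium phosphate with 1 mg/ml BSA, 30 min at 37C with 8 concentrations from 5 nM to 87.5 uM [final], 0.5% DMSO. Luminescence read after D-luciferin (150uM)/dATP (147uM) reagent injection, pH 7.8; triplicates.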

[10] = CCTE_Shafer_MEA_dev_firing_rate_mean: CCTE's Neural Network Formation Assay for Mean Firing Rate, Shafer Lab (AID 2284031; active means hit-call score of the fitted dose curve at least 0.9, where 1 is the maximum; inactive means score below 0.9;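 further: curve fitted for loss of firing so AC50 reflects decreased mean firing rate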)
Summary of the method: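 Primary rat cortical neurons on 48-well MEA plates, exposed from plating day 0 with dosing renewed on DIV 5 and 9. Mean well firing rate over active electrodes, recorded days 5, 7, 9, 12, summarised as trapezoidal AUC.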

[11] = CCTE_Shafer_MEA_dev_per_burst_spike_percent: CCTE's Neural Network Formation Assay for Percent of Spikes in a Burst, Shafer Lab (AID 2284032; active means hit-call score of the fitted dose curve at least 0.9, where 1 is the maximum; inactive means score below 0.9;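 further: fitted as a decrease in burst spike percentage below DMSO baseline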)
Summary of the method: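 Rat primary cortical neurons on 16-electrode MEA wells, dosed from plating day 0 for 12 days with renewal on DIV 5 and 9; spikes-in-bursts percentage averaged over bursting electrodes, collapsed as AUC across days 5, 7, 9, 12; loss direction versus DMSO.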

[12] = CCTE_Shafer_MEA_dev_active_electrodes_number: CCTE's Neural Network Formation Assay for Number of Active Electrodes, Shafer Lab (AID 2284040);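 further: potency for loss of active electrodes versus DMSO so lower counts are hits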
Summary of the method: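 Primary rat cortical neurons on 16-electrode MEA wells, exposed from day 0 through day 12 with compound renewed at DIV 5 and 9 feeds. Active electrodes (mean firing ≥5 spikes/min) counted at DIV 5, 7, 9, 12; trapezoidal AUC across days, loss-of-signal versus DMSO.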

[13] = CCTE_Shafer_MEA_dev_burst_rate: CCTE's Neural Network Formation Assay for Burst Rate, Shafer Lab (AID 2284042; active means hit-call score of the fitted dose curve at least 0.9, where 1 is the maximum; inactive means score below 0.9;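 further: potency for loss of burst rate below DMSO control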)
Summary of the method: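 Primary rat cortical neurons on PEI-coated 48-well MEA plates (laminin added with cells at plating) (16 electrodes/well), exposed from plating to day 12, dosing renewed at DIV 5 and 9. Burst rate averaged over active electrodes, recorded DIV 5, 7, 9, 12, summarized as AUC; loss versus DMSO.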

[14] = CCTE_Shafer_MEA_dev_bursting_electrodes_number: CCTE's Neural Network Formation Assay for Number of Bursting Electrodes, Shafer Lab (AID 2284043);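 further: potency is for loss of bursting electrodes relative to DMSO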
Summary of the method: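 Primary rat cortical neurons were cultured on PEI-coated 48-well MEA plates (16 electrodes/well) and exposed from plating through day 12, with compound renewed at feeds on DIV 5 and 9. Electrodes bursting ≥1 per 2 min were counted on DIV 5, 7, 9, 12; trapezoidal AUC taken.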

[15] = CCTE_Shafer_MEA_dev_per_burst_interspike_interval: CCTE's Neural Network Formation Assay for Burst Interspike Interval, Shafer Lab (AID 2284044; active means hit-call score of the fitted dose curve at least 0.9, where 1 is the maximum; inactive means score below 0.9;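 further: mean spike spacing inside bursts as AUC over recordings on days 5 7 9 12; potency for a decrease of within-burst interspike interval below DMSO level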)
Summary of the method: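 Neurons from rat cortex plated onto PEI-coated MEA wells with laminin […] at 1.5 x 10^5 cells/well, then treated from day 0. Media and compound fully replaced on DIV 5 and 9. Extracellular spontaneous firing recorded four times; interspike interval per burst summarised as AUC.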

[16] = CCTE_Shafer_MEA_dev_burst_duration_mean: CCTE's Neural Network Formation Assay for Mean Burst Duration, Shafer Lab (AID 2284045; active means hit-call score of the fitted dose curve at least 0.9, where 1 is the maximum; inactive means score below 0.9;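 further: curve fitted for loss meaning shorter burst duration than DMSO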)
Summary of the method: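 Primary rat cortical neurons on PEI-coated 16-electrode MEA wells, exposed from plating through day 12 with compound renewed at DIV 5 and 9; spontaneous activity recorded days 5, 7, 9, 12. Well-mean burst duration collapsed as trapezoidal AUC, fitted for loss versus DMSO.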

[17] = CCTE_Shafer_MEA_dev_interburst_interval_mean: CCTE's Neural Network Formation Assay for Mean Interburst Interval, Shafer Lab (AID 2284046; active means hit-call score of the fitted dose curve at least 0.9, where 1 is the maximum; inactive means score below 0.9;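 further: well-mean interburst interval of bursting electrodes as AUC over four recording days; curve fitted for decrease in interburst interval relative to DMSO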)
Summary of the method: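 Recordings on days 5, 7, 9 and 12 give well-mean interburst interval across actively bursting electrodes, summarized as area under the curve. Cultures: rat cortical neurons, continuous exposure from day 0, compound renewed at feeds; decrease analyzed versus DMSO.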

[18] = CCTE_Shafer_MEA_dev_inter_network_spike_interval_mean: CCTE's Neural Network Formation Assay for Mean Inter-network Spike Interval, Shafer Lab (AID 2284047; active means hit-call score of the fitted dose curve at least 0.9, where 1 is the maximum; inactive means score below 0.9;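 further: potency for a decrease in mean inter-network spike interval below DMSO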)
Summary of the method: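 Primary rat cortical neurons on 16-electrode MEA wells, exposed from plating day 0 through DIV 12, compound renewed at DIV 5 and 9 media changes. Mean interval between network-spike peaks recorded DIV 5, 7, 9, 12; collapsed as trapezoidal AUC, fitted downward versus DMSO.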

Measured: AC50

[CH3][Hg][Cl]
active: [1] 44800 nM | [2] 79600 nM | [3] 1770 nM | [5] 2250 nM | [8] 4180 nM | [9] 4220 nM | [10] 177 nM | [11] 306 nM | [12] 360 nM | [13] 207 nM | [14] 370 nM | [15] 322 nM | [16] 260 nM | [17] 340 nM | [18] 5.7 nM
inactive: [4] | [6] | [7]
